# Activity calls are given as the source filed them. Unless noted, no stated cut-off is given here; in the data, active means inhibition above about 80%; inactive means the rest.
# Key:
# [1] = LFS_MB_P medulloblastoma growth inhibition, cell-based, chromothripsis tumors, cisplatin or BGB combos (AID 1671449); conditions: LFS_MB_P medulloblastoma cells;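 further: cells exposed for 96 hours; 0% = vehicle DMSO and 100% = killing by high DMSO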
# [2] = HDN33 neuroblastoma growth inhibition, cell-based, chromothripsis tumors, cisplatin or BGB combos (AID 1671450); conditions: HDN33 neuroblastoma cells, stronger effect = higher value;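 further: cells exposed to compound for four days; 0% = vehicle DMSO and 100% = cell killing by high DMSO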
# [3] = ICB984 medulloblastoma cell growth inhibition, synergistic combos for chromothripsis tumors, cisplatin or BGB combos (AID 1671451; call rule not given here;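 further: cells exposed for 96 hours before readout; 0% = vehicle DMSO and 100% = killing by high DMSO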); conditions: ICB984 medulloblastoma cells, drug combinations, stronger effect = higher value
# [4] = LFS_MB_1R medulloblastoma cell growth inhibition, synergistic combos for chromothripsis tumors, cisplatin or BGB combos (AID 1671452); conditions: LFS_MB_1R medulloblastoma cells, stronger effect = higher value;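 further: cells exposed for 96 hours before readout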
# [5] = HTB85 osteosarcoma cell growth inhibition, synergistic combos for chromothripsis tumors, BGB or cisplatin IC20 combos (AID 1671453); conditions: HTB85 osteosarcoma cells, drug combinations, stronger effect = higher value;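 further: cells exposed for 96 hours before readout; 0% = vehicle DMSO and 100% = high DMSO killing control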
# [6] = CRL2098 osteosarcoma cell growth inhibition, synergistic combos for chromothripsis tumors, BGB or cisplatin IC20 combos (AID 1671454); conditions: CRL2098 osteosarcoma cells, drug combinations, stronger effect = higher value;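 further: cells exposed for 96 h before readout; 0% = vehicle DMSO and 100% = killing by high DMSO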
# [7] = HD-MB03 medulloblastoma cell growth inhibition, synergistic combos for chromothripsis tumors, BGB or cisplatin IC20 combos (AID 1671455; in the data active means inhibition above about 83%;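 further: 0% = vehicle DMSO and 100% = high DMSO as cytotoxic control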); conditions: HD-MB03 medulloblastoma cells, stronger effect = higher value
# [8] = UWB1.289 ovarian carcinoma cell growth inhibition, synergistic combos for chromothripsis tumors, BGB or cisplatin combos (AID 1671456); conditions: UWB1.289 ovarian carcinoma cells, stronger effect = higher value;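 further: cells exposed to compound for four days; 0% = vehicle DMSO and 100% = killing by high DMSO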
# [9] = LFS_MB_2R medulloblastoma cell growth inhibition, synergistic combos for chromothripsis tumors, cisplatin combos (AID 1671457); conditions: LFS_MB_2R medulloblastoma cells, stronger effect = higher value;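 further: cells exposed to compound for four days before readout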
# [10] = MDA-MB-436 breast carcinoma cell growth inhibition, synergistic combos for chromothripsis tumors, BGB or cisplatin combos (AID 1671458; call rule not given here;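 further: cells exposed for 96 hours; 0% = vehicle DMSO and 100% = killing by high DMSO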); conditions: MDA-MB-436 breast carcinoma growth inhibition, drug combinations, stronger effect = higher value
# [11] = UWB1.289_BRCA1 ovarian cancer growth, cell-based, BGB or cisplatin combinations (AID 1671459); conditions: UWB1.289 BRCA1 ovarian carcinoma, drug combinations, stronger effect = higher value
# [12] = human astrocyte viability loss, single and combined drugs, cytotoxicity control for chromothriptic childhood tumor combination screen, cell-based, BGB or cisplatin IC20 combos (AID 1671460); conditions: Human astrocytes, drug combinations, stronger effect = higher value;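 further: cells exposed to compounds for 96 hours before viability readout; 0% = vehicle and 100% = killing control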
# [13] = growth inhibition of BT084 medulloblastoma cells, cell-based, ICGC_MB145, cisplatin and BGB IC40 combos (AID 1671461); conditions: drug combinations, stronger effect = higher value;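 further: cells exposed to drugs for 96 hours; 0% = vehicle DMSO and 100% = high DMSO full killing control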
# [14] = growth inhibition of RCMB18 medulloblastoma cells, cell-based, cisplatin and BGB IC40 combos (AID 1671462); conditions: stronger effect = higher value;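 further: cells exposed to compound for four days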
# [15] = growth inhibition of CRL1545 osteosarcoma cells, cell-based, cisplatin and BGB IC20 combos (AID 1671464); conditions: stronger effect = higher value;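 further: cells exposed to compound for 96 hours before readout; 0% = vehicle DMSO and 100% = high DMSO killing control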
# [16] = at 0.5 µM, stronger effect = higher value
# [17] = measured here: combination with BGB IC20, at 0.005 µM
# [18] = measured here: combination with BGB IC40, at 0.005 µM
# [19] = measured here: combination with BGB IC40, at 0.05 µM
# [20] = measured here: combination with cisplatin, at 0.5 µM, stronger effect = higher value
# [21] = measured here: combination with cisplatin, at 5 µM, stronger effect = higher value
# [22] = measured here: with BGB IC20 combination, at 0.5 µM
# [23] = measured here: with cisplatin IC20 combination, at 0.5 µM
# [24] = measured here: 5 uM single agent, at 5 µM
# [25] = measured here: combination with cisplatin, at 0.5 µM
# [26] = measured here: combination with cisplatin, at 5 µM
# [27] = measured here: with BGB IC20, at 0.5 µM
# [28] = measured here: with BGB IC20, at 5 µM
# [29] = measured here: with cisplatin IC20, at 0.5 µM
# [30] = measured here: with cisplatin IC20, at 5 µM
# [31] = measured here: combination with BGB at IC20, at 0.5 µM
# [32] = measured here: combination with cisplatin at IC20, at 0.5 µM
# [33] = measured here: combo with BGB at IC20, at 0.5 µM
# [34] = measured here: combo with cisplatin at IC20, at 0.5 µM
# [35] = measured here: inhibition with BGB combination, at 0.05 µM
# [36] = measured here: inhibition with cisplatin combination, at 0.05 µM
# [37] = measured here: BGB combination, at 0.5 µM
# [38] = measured here: BGB combination, at 5 µM
# [39] = measured here: cisplatin combination, at 0.5 µM
# [40] = measured here: cisplatin combination, at 5 µM
# [41] = BGB combination, concentration series, at 5 µM
# [42] = cisplatin combination, concentration series, at 5 µM
# [43] = measured here: combo with BGB IC20, at 0.5 µM
# [44] = measured here: combo with cisplatin IC20, at 0.5 µM
# [45] = cisplatin combination, at 0.5 µM
# [46] = measured here: BGB IC40 combination 0.05 uM, at 0.05 µM
# [47] = measured here: BGB IC40 combination, at 0.05 µM
structure (smiles),measurement,setting,value
NC(=O)c1cccc2[nH]c(-c3ccc(C4CCCN4)cc3F)nc12 (stereo unspecified),inhibition,[1]; [16],19.3% (inactive)
same,inhibition,[1]; [17],7.36%
same,inhibition,[1]; [18],-24.3%
same,inhibition,[1]; [19],1.68%
same,inhibition,[1]; [20],52.8%
same,inhibition,[1]; [21],58.1%
same,inhibition,"[2]; BGB combo, at 5 µM",54.3%
same,inhibition,[2]; at 0.5 µM,15.5% (inactive)
same,inhibition,"[2]; cisplatin combo, at 5 µM",60.1%
same,inhibition,[2]; [22],22.6%
same,inhibition,[2]; [23],10.8%
same,inhibition,"[2]; single agent, at 5 µM",54.9%
same,inhibition,"[3]; BGB IC20 combo, at 0.005 µM",3.69%
same,inhibition,"[3]; BGB IC40 combo, at 0.005 µM",-38.8%
same,inhibition,"[3]; BGB IC40 combo, at 0.05 µM",41.6%
same,inhibition,[3]; at 0.5 µM,-20.7% (inactive)
same,inhibition,"[3]; cisplatin combo, at 0.05 µM",39.3%
same,inhibition,"[3]; cisplatin combo, at 0.5 µM",-35.8%
same,inhibition,"[3]; cisplatin combo, at 5 µM",-28.7%
same,inhibition,[3]; [24],-6.58%
same,inhibition,[4]; at 0.5 µM,-15.8% (inactive)
same,inhibition,[4]; [19],-15.1%
same,inhibition,[4]; [25],-24.3%
same,inhibition,[4]; [26],48.8%
same,inhibition,[5]; at 0.5 µM,6.65% (inactive)
same,inhibition,[5]; [27],0.81%
same,inhibition,[5]; [28],37.8%
same,inhibition,[5]; [29],2.33%
same,inhibition,[5]; [30],51.1%
same,inhibition,"[5]; single agent, at 5 µM",52.6%
same,inhibition,[6]; at 0.5 µM,-18.9% (inactive)
same,inhibition,[6]; [31],-1.16%
same,inhibition,[6]; [32],-8.89%
same,inhibition,[7]; at 0.5 µM,7.06% (inactive)
same,inhibition,[7]; [33],1.45%
same,inhibition,[7]; [34],11.4%
same,inhibition,[8]; at 0.5 µM,9.31% (inactive)
same,inhibition,[8]; [35],-4.89%
same,inhibition,[8]; [36],-21.6%
same,inhibition,[9]; at 0.5 µM,-11.1% (inactive)
same,inhibition,[9]; [25],-12.4%
same,inhibition,[9]; [26],48.1%
same,inhibition,[10]; at 0.5 µM,12.2% (inactive)
same,inhibition,[10]; [37],-1.6%
same,inhibition,[10]; [38],34.2%
same,inhibition,[10]; [39],12.5%
same,inhibition,[10]; [40],56.6%
same,inhibition,[11]; [41],55.7%
same,inhibition,[11]; at 0.5 µM,12.5% (inactive)
same,inhibition,[11]; [42],69.9%
same,inhibition,[12]; at 0.5 µM,18.3% (inactive)
same,inhibition,[12]; [43],32.5%
same,inhibition,[12]; [44],12%
same,inhibition,[13]; at 0.5 µM,-17.4% (inactive)
same,inhibition,[13]; [45],-7.13%
same,inhibition,"[13]; cisplatin combination, at 5 µM",41.8%
same,inhibition,[13]; [46],14.7%
same,inhibition,"[13]; single agent, at 5 µM",45%
same,inhibition,[14]; at 0.5 µM,-17.5% (inactive)
same,inhibition,"[14]; cisplatin combo, at 5 µM",55.7%
same,inhibition,[14]; [47],-5.7%
same,inhibition,[14]; [25],-29.9%
same,inhibition,"[14]; single agent, at 5 µM",39.2%
same,inhibition,[15]; at 0.5 µM,-0.89% (inactive)
same,inhibition,[15]; [22],-14.3%
same,inhibition,[15]; [23],5.82%
same,inhibition,"[15]; single agent, at 0.05 µM",27.4%
same,inhibition,"[15]; single agent, at 5 µM",63.4%
COc1nc(N)nc2c1ncn2[C@@H]1O[C@H](CO)[C@@H](O)[C@H]1O,inhibition,[1]; [16],4.72% (inactive)
same,inhibition,[1]; [17],15.5%
same,inhibition,[1]; [18],9.31%
same,inhibition,[1]; [19],-38.6%
same,inhibition,[1]; [20],58.9%
same,inhibition,[1]; [21],5.54%
same,inhibition,"[2]; BGB combo, at 5 µM",-39.7%
same,inhibition,[2]; at 0.5 µM,-10.9% (inactive)
same,inhibition,"[2]; cisplatin combo, at 5 µM",-30.3%
same,inhibition,[2]; [22],-0.293%
same,inhibition,[2]; [23],-13.5%
same,inhibition,"[2]; single agent, at 5 µM",-2.81%
same,inhibition,"[3]; BGB IC20 combo, at 0.005 µM",-28.6%
same,inhibition,"[3]; BGB IC40 combo, at 0.005 µM",-6.48%
same,inhibition,"[3]; BGB IC40 combo, at 0.05 µM",-21%
same,inhibition,[3]; at 0.5 µM,-21.1% (inactive)
same,inhibition,"[3]; cisplatin combo, at 0.05 µM",-25.3%
same,inhibition,"[3]; cisplatin combo, at 0.5 µM",-22.6%
same,inhibition,"[3]; cisplatin combo, at 5 µM",-28.5%
same,inhibition,[3]; [24],-19.6%
same,inhibition,[4]; at 0.5 µM,-13.7% (inactive)
same,inhibition,[4]; [19],-35.3%
same,inhibition,[4]; [25],-34.3%
same,inhibition,[4]; [26],-13.1%
same,inhibition,[5]; at 0.5 µM,-19.2% (inactive)
same,inhibition,[5]; [27],-19.6%
same,inhibition,[5]; [28],-25.8%
same,inhibition,[5]; [29],-42.1%
same,inhibition,[5]; [30],-37.2%
same,inhibition,"[5]; single agent, at 5 µM",-10.5%
same,inhibition,[6]; at 0.5 µM,-31.4% (inactive)
same,inhibition,[6]; [31],-18.4%
same,inhibition,[6]; [32],-84.8%
same,inhibition,[7]; at 0.5 µM,-9.1% (inactive)
same,inhibition,[7]; [33],-11%
same,inhibition,[7]; [34],-9.78%
same,inhibition,[8]; at 0.5 µM,-10.1% (inactive)
same,inhibition,[8]; [35],-8.96%
same,inhibition,[8]; [36],-25.3%
same,inhibition,[9]; at 0.5 µM,-9.84% (inactive)
same,inhibition,[9]; [25],-1.3%
same,inhibition,[9]; [26],9.04%
same,inhibition,[10]; at 0.5 µM,-1.85% (inactive)
same,inhibition,[10]; [37],1.63%
same,inhibition,[10]; [38],-10.7%
same,inhibition,[10]; [39],-1.11%
same,inhibition,[10]; [40],-9.18%
same,inhibition,[11]; [41],-2.42%
same,inhibition,[11]; at 0.5 µM,-5.52% (inactive)
same,inhibition,[11]; [42],1.78%
same,inhibition,[12]; at 0.5 µM,-6.61% (inactive)
same,inhibition,[12]; [43],-1.7%
same,inhibition,[12]; [44],-14.9%
same,inhibition,[13]; at 0.5 µM,7.93% (inactive)
same,inhibition,[13]; [45],-30.4%
same,inhibition,"[13]; cisplatin combination, at 5 µM",16.2%
same,inhibition,[13]; [46],42.2%
same,inhibition,"[13]; single agent, at 5 µM",-18%
same,inhibition,[14]; at 0.5 µM,-13.9% (inactive)
same,inhibition,"[14]; cisplatin combo, at 5 µM",-23.5%
same,inhibition,[14]; [47],-4.14%
same,inhibition,[14]; [25],-19%
same,inhibition,"[14]; single agent, at 5 µM",15.2%
same,inhibition,[15]; at 0.5 µM,-24.6% (inactive)
same,inhibition,[15]; [22],-20.2%
same,inhibition,[15]; [23],-28.8%
same,inhibition,"[15]; single agent, at 0.05 µM",-9.67%
same,inhibition,"[15]; single agent, at 5 µM",-66.7%
